Reference: PubChem BioAssay AID977607 (Broad Institute, 2014)
In all, about 1,500 compounds went through this assay and about 460 (31%) were called active. Roughly 1% stayed inconclusive and do not appear here.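 The calls were made as follows: active = curve reaches 40% activation over neutral controls at an AC40 no higher than the top valid tested concentration; inconclusive = no clear call, values can overlap the other calls; inactive = signal moving opposite to the expected increase, and the rest.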 A selection follows. Results with a measured potency or affinity are listed apart.

Experiment: GLuc-reported insulin release enhancers, glucose-stimulated beta cells – cell-based, INS-1E, Gaussia luciferase, luminescence, cherry-pick, set 2, dose response (AID 977607);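 also: 0% = median of the plate neutral control wells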
Details: INS-1E GLuc insulin secretion reporter, 2-3 h, active compounds read high; at 35 µM, 100% = signal doubled over neutral wells unless noted

Row | Structure (SMILES) | max activation
1 | CN(C)CCNc1ncnc2oc(-c3ccccc3)c(-c3ccccc3)c12 | -17.7% [at 0.0016 µM, 100% = signal doubled over neutral wells] (inactive)
2 | CCOC(=O)C1CCCN(C(=O)c2ccccc2OC(F)(F)F)CC1 (configuration not stated) | -23.6% [at 0.0016 µM, 100% = signal doubled over neutral wells] (inactive)
3 | CCOc1cc(/C=N/NC(=O)CCn2nnc3ccccc32)ccc1O | 23.5% (inactive)
4 | CCOc1ccccc1OCCC(=O)NNC(=O)Cn1nc(C)cc1C | -16% [at 0.005 µM, 100% = signal doubled over neutral wells] (inactive)
5 | CCn1nnc(NC(=O)c2sc3ccccc3c2Cl)n1 | -17.8% [at 3.8 µM, 100% = signal doubled over neutral wells] (inactive)
6 | Cc1c(NC(=S)NC(=O)c2sc3ccccc3c2Cl)cccc1C(=O)O | -23.7% [at 0.0016 µM, 100% = signal doubled over neutral wells] (inactive)
7 | CCOc1nc(CC(C)C)c2c(c1C#N)CC(C)(C)OC2 | -26.5% (inactive)
8 | O=C(NN(Cc1ccccc1)Cc1ccccc1)c1ccccc1 | 23.7% [at 1.2 µM, 100% = signal doubled over neutral wells] (inactive)
9 | O=C(c1cc(-c2ccccc2)nc2ccccc12)N1CCCC1 | -13.5% [at 11 µM, 100% = signal doubled over neutral wells] (inactive)
10 | Cn1cc(C(=O)NCC(=O)Nc2ccccc2Br)cn1 | -16.7% [at 0.135 µM, 100% = signal doubled over neutral wells] (inactive)
11 | COc1ccc(CC(=O)c2ccc(OC)c(OC)c2)cc1 | 18.3% [at 0.0016 µM, 100% = signal doubled over neutral wells] (inactive)
12 | COc1cc2ccc(C(C)=O)cc2cc1OC | 29.7% [at 0.0016 µM, 100% = signal doubled over neutral wells] (inactive)
13 | COc1ccc(C(C)=O)cc1CSCc1cc(C(C)=O)ccc1OC | 10.8% (inactive)
14 | CC(C)c1ccc2oc(=O)cc(CN3CCCCC3)c2c1 | -12.8% (inactive)
15 | Cc1cc2oc(=O)cc(CN3CCOCC3)c2c(C)c1Cl | -12.4% [at 0.0016 µM, 100% = signal doubled over neutral wells] (inactive)
16 | COc1ccc(-c2cc(C(F)(F)F)n3nc(C(=O)O)cc3n2)cc1OC | 13.4% (inactive)
17 | Cc1ccccc1Cc1c(C)nc2c(C(=O)NCc3ccco3)cnn2c1C | -44.9% (inactive)
18 | C[C@H]1[C@@H](c2ccccc2)Oc2c(Cl)cccc2S(=O)(=O)N1C | -29.7% [at 11 µM, 100% = signal doubled over neutral wells] (inactive)
19 | CCN1CCN(c2nnc(-c3ccccc3)c3ccccc23)CC1 | 13.4% [at 0.135 µM, 100% = signal doubled over neutral wells] (inactive)

Row | Structure (SMILES) | max activation
20 | COC(=O)Cn1cc(C#N)c2ccccc21 | 43% [at 0.42 µM, 100% = signal doubled over neutral wells] (inactive)
21 | CN(C)C(=O)c1ccc(-c2ccc([C@@H]3[C@@H](CO)N4C(=O)CN(C(=O)C5CC5)C[C@@H]34)cc2)cc1 | 31.8% [at 0.046 µM, 100% = signal doubled over neutral wells] (inactive)
22 | C/C=C1\COC(C(=O)NCc2ccccc2)(C(F)(F)F)C=C1C=C(C)C (configuration not stated) | -29.1% (inactive)
23 | CN(c1ccc(F)cc1)S(=O)(=O)c1ccc(Cl)c(C(=O)NCC2CCCO2)c1 (configuration not stated) | -19.1% (inactive)
24 | CN(C(=O)[C@H]1O[C@@H](n2cnc(C(N)=O)n2)[C@H](O)[C@@H]1O)c1ccccc1 | -24.3% [at 1.2 µM, 100% = signal doubled over neutral wells] (inactive)
25 | CN1CCSc2ccc(C(=O)Nc3cccc(F)c3)cc21 | -34.2% (inactive)
26 | Cc1nc2c(c(N3CCOCC3)n1)OCC(=O)N2 | 52.8% (inactive)
27 | COc1cc(C2N(C)CCC3(OCCO3)C2(C)C)cc(OC)c1OC (configuration not stated) | -12.6% [at 0.0016 µM, 100% = signal doubled over neutral wells] (inactive)
28 | CCSc1nnc2ccc(-c3cccs3)nn12 | 23.8% (inactive)
29 | COc1ccc(-c2nnc3sc(-c4ccco4)nn23)cc1OC | -14.1% [at 0.046 µM, 100% = signal doubled over neutral wells] (inactive)
30 | CC/C(O)=C1\C(=O)CC(c2ccccc2)CC1=NC(C)C (configuration not stated) | -12.6% [at 1.2 µM, 100% = signal doubled over neutral wells] (inactive)
31 | CCN(CC)CCn1c(=N)n(CC(O)COc2ccccc2)c2ccccc21 (configuration not stated) | -13.8% [at 3.8 µM, 100% = signal doubled over neutral wells] (inactive)
32 | CCOC1=C2[C@H](c3ccc(C)cc3)N(S(=O)(=O)c3ccc(C)cc3)C[C@H]2n2c(=O)n(-c3ccccc3)c(=O)n2C1 | -23.2% [at 0.005 µM, 100% = signal doubled over neutral wells] (inactive)
33 | Cc1ccc(C(CC(=O)O)NC(=O)c2ccc(S(=O)(=O)N3CC(C)OC(C)C3)cc2)cc1 (configuration not stated) | -15.8% [at 0.42 µM, 100% = signal doubled over neutral wells] (inactive)
34 | CNc1nc(N)c(C(=O)C(C)(C)C)s1 | 27.9% [at 11 µM, 100% = signal doubled over neutral wells] (inactive)
35 | CC1(C)Cc2c(c(-c3ccco3)nc3n[nH]c(N)c23)CO1 | 25% [at 0.135 µM, 100% = signal doubled over neutral wells] (inactive)
36 | CN=C1c2ccccc2CN1c1cccc(C(=O)OC)c1 | 14.7% (inactive)
37 | O=S(=O)(c1ccc(NCCCO)nc1)N1CCOCC1 | -14.1% [at 0.015 µM, 100% = signal doubled over neutral wells] (inactive)
